For nine molecules, growth results are on record in PubChem BioAssay (NCI).

Test systems include NCI-H23 lung; NCI-H226 lung; NCI-H322M lung; HOP-62 NSCLC; NCI-H460 lung; HOP-92 NSCLC; A549/ATCC NSCLC; 786-0 renal; DU-145 prostate; K-562 leukemia; MDA-MB-231 breast; RXF 393 renal; SF-268 CNS; SF-295 CNS; SF-539 CNS; UACC-257 melanoma; M14 melanoma; COLO 205 colon; MALME-3M melanoma.
Holding throughout (assay): NCI-60 one-dose screen, 48 h (100 = growth as untreated, 0 = no growth, -100 = all killed)
What all share (conditions): 10 µM unless noted

Compounds without any hit were thinned out: in the full panel of roughly 83,000, 20% have a hit.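 The endpoint reported here, percent growth, reads 100 for growth as untreated, 0 for no net growth and -100 for all cells dead.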 Unmarked numbers belong to inactive results. Calls of active or inactive are those of the source. How the source made its calls: active means growth percent below 10; inactive means the rest.

As to `CC(=O)C1CCC2C3CC(C)=C4CC(O)CCC4(C)C3CCC12C` (centres undefined), the growth in the assay with NCI-H23 lung is 99.5%; with NCI-H226 lung, 93.4%; with NCI-H322M lung, 103%; in the assay on HOP-62 NSCLC, 124%; in the assay with NCI-H460 lung, 109%; in the assay on HOP-92 NSCLC, 102%. The growth is 99.6% in the assay with A549/ATCC NSCLC; 94.3% in the assay on 786-0 renal; 119% with DU-145 prostate; 86.1% with K-562 leukemia; 101% in the assay on MDA-MB-231 breast; 111% in the assay with RXF 393 renal. For the same molecule, the growth in the assay on SF-268 CNS is 102%; in the assay with SF-295 CNS it was 113%; in the assay with SF-539 CNS, 90.7%; in the assay with UACC-257 melanoma, 117%; in the assay with M14 melanoma, 98.1%.

On to `CC(C)(C)c1cc(C[P+](c2ccccc2)(c2ccccc2)c2ccccc2)cc(C(C)(C)C)c1O`, for which the growth in the assay with NCI-H23 lung is -6.21% (active); in the assay on NCI-H226 lung it was 32.3%; in the assay with NCI-H322M lung it was -9.5% (active); in the assay on HOP-62 NSCLC, 8.73% (active); in the assay on NCI-H460 lung, 3.54% (active); in the assay on HOP-92 NSCLC it was -32.6% (active). The growth was 8.5% (active) in the assay on 786-0 renal; -92.6% (active) in the assay with COLO 205 colon; 20.5% in the assay with DU-145 prostate; 3.48% (active) in the assay with K-562 leukemia; -18.1% (active) in the assay with MALME-3M melanoma; 27.9% in the assay on MDA-MB-231 breast. The growth in the assay with RXF 393 renal was 11.7%; in the assay on SF-268 CNS, 19.4%; in the assay on SF-295 CNS, -3.88% (active); in the assay on SF-539 CNS, 3.24% (active); with M14 melanoma it was 11.7%.

Take `O=P(O)(O)C(O)(Cc1cccnc1)P(=O)(O)O`: the growth with NCI-H23 lung is 93.1%; in the assay on NCI-H226 lung it was 111%; with NCI-H322M lung it was 107%; with HOP-62 NSCLC it was 94.3%; in the assay with NCI-H460 lung, 111%; in the assay on HOP-92 NSCLC it was 114%. In addition, the growth in the assay on A549/ATCC NSCLC was 98.8%; in the assay on 786-0 renal, 108%; with MALME-3M melanoma it was 113%; in the assay with MDA-MB-231 breast, 94.1%; with RXF 393 renal it was 101%; with SF-268 CNS, 104%. Also, the growth in the assay on SF-295 CNS was 111%; with SF-539 CNS, 101%; in the assay on UACC-257 melanoma, 99.4%; with M14 melanoma, 99.6%.

`C[N+](C)(C)CCCCCCCCCC[N+](C)(C)C`: the growth in the assay on NCI-H23 lung was 88.7%; in the assay with NCI-H226 lung, 95.6%; with NCI-H322M lung, 118%; in the assay on HOP-62 NSCLC it was 96.2%; with NCI-H460 lung, 98.2%; in the assay on HOP-92 NSCLC it was 103%. In addition, the growth in the assay on A549/ATCC NSCLC was 103%; with 786-0 renal, 109%; in the assay on MALME-3M melanoma, 93%; in the assay on MDA-MB-231 breast, 83.6%; in the assay with RXF 393 renal, 101%; with SF-268 CNS, 98.2%. In addition, the growth was 113% in the assay with SF-295 CNS, 119% in the assay with SF-539 CNS, 107% in the assay with UACC-257 melanoma and 97.1% in the assay on M14 melanoma.

For the molecule `Cc1cc2nc(CN)[nH]c2cc1C`, the growth with NCI-H23 lung was 103%; with NCI-H226 lung it was 105%; in the assay on NCI-H322M lung, 107%; in the assay with HOP-62 NSCLC, 98.9%; with NCI-H460 lung it was 103%; with HOP-92 NSCLC, 84%. The growth with 786-0 renal is 97.4%; with COLO 205 colon, 104%; in the assay with DU-145 prostate, 106%; with K-562 leukemia, 102%; with MALME-3M melanoma it was 104%; with MDA-MB-231 breast, 117%. In addition, the growth in the assay with RXF 393 renal is 107%; with SF-268 CNS, 106%; in the assay on SF-295 CNS, 98.1%; with SF-539 CNS it was 106%; with M14 melanoma, 99.9%.

For `COc1ccc(-n2nc(C(=O)Nc3ccc(F)cc3)nc2-c2cc(OC)c(OC)c(OC)c2)cc1`, the growth in the assay with NCI-H23 lung is 92.7%; with NCI-H226 lung, 79.3%; with NCI-H322M lung, 78.5%; in the assay on HOP-62 NSCLC, 87.8%; with NCI-H460 lung, 98.4%; in the assay on HOP-92 NSCLC, 91.2%. In addition, the growth with 786-0 renal is 83.6%; in the assay on COLO 205 colon, 102%; in the assay with DU-145 prostate, 111%; in the assay with K-562 leukemia, 83.7%; with MALME-3M melanoma, 96.2%; in the assay on MDA-MB-231 breast it was 93.9%. The growth is 102% in the assay with SF-268 CNS, 88.3% in the assay on SF-539 CNS and 110% in the assay with M14 melanoma.

`COc1ccc(-c2ccc(-c3ccc(C(=N)N)s3)s2)cc1`: the growth in the assay on NCI-H23 lung is -70.3% (active); in the assay on NCI-H226 lung it was -50.9% (active); with NCI-H322M lung, -93.4% (active); with HOP-62 NSCLC it was -81.6% (active); in the assay on NCI-H460 lung, -64.2% (active); in the assay with HOP-92 NSCLC, -64.2% (active). In addition, the growth was -64.4% (active) in the assay with 786-0 renal; -89.2% (active) with COLO 205 colon; -95.5% (active) with DU-145 prostate; -21.5% (active) in the assay with K-562 leukemia; -61.4% (active) in the assay on MALME-3M melanoma; -79.9% (active) in the assay on MDA-MB-231 breast. In addition, the growth in the assay with RXF 393 renal was -57.5% (active); in the assay with SF-268 CNS, -61.3% (active); in the assay with SF-295 CNS it was -77.6% (active); in the assay with SF-539 CNS, -75.5% (active); in the assay on M14 melanoma it was -55.1% (active).

On to `O=C1c2cccc3cccc(c23)C(=O)N1CCCCCCCCCCN1C(=O)c2cccc3cccc(c23)C1=O`, for which the growth in the assay with NCI-H23 lung was 112%; in the assay on NCI-H226 lung, 96.4%; in the assay on NCI-H322M lung, 111%; in the assay on HOP-62 NSCLC, 104%; in the assay on NCI-H460 lung it was 102%; in the assay on HOP-92 NSCLC it was 108%. Besides, the growth is 109% in the assay on 786-0 renal; 119% in the assay with COLO 205 colon; 123% in the assay on DU-145 prostate; 103% in the assay on K-562 leukemia; 113% in the assay with MALME-3M melanoma; 108% in the assay on MDA-MB-231 breast. Further, the growth in the assay with RXF 393 renal was 96.6%; with SF-268 CNS, 100%; with SF-295 CNS it was 95.3%; in the assay with SF-539 CNS it was 102%; in the assay on M14 melanoma it was 119%.

For the molecule `CCN(C(=O)CCl)C(C)(C)C(SSSC(c1ccc(Cl)cc1)C(C)(C)N(CC)C(=O)CCl)c1ccc(Cl)cc1` (centres undefined), the growth is 93.6% in the assay on NCI-H23 lung; 104% in the assay on NCI-H226 lung; 87.7% in the assay with NCI-H322M lung; 86.6% in the assay on HOP-62 NSCLC; 81.1% in the assay with NCI-H460 lung; 47% with HOP-92 NSCLC. Moreover, the growth in the assay on 786-0 renal is 79.7%; in the assay on COLO 205 colon it was 56.8%; in the assay on DU-145 prostate, 85.5%; with K-562 leukemia it was 0.579% (active); in the assay on MALME-3M melanoma, 28.9%; with MDA-MB-231 breast, 73.7%. For the same molecule, the growth in the assay on RXF 393 renal was 48.6%; in the assay on SF-268 CNS it was 91.1%; in the assay with SF-295 CNS, 89.5%; in the assay on SF-539 CNS, 87.7%; in the assay with M14 melanoma it was -15.9% (active).
